We go through seven sequences from paper PMC7862700, “An all-to-all approach to the identification of sequence-specific readers for epigenetic DNA modifications on cytosine”.

Holding throughout (assay): DAPPL (digital affinity profiling via proximity ligation, sequencing); 10 mM Tris-HCl pH 7.5, 50 mM NaCl, 1 mM DTT, 4% glycerol, room temperature, 30 min; GST-TFs on glutathione beads, 16-mer random dsDNA library, 0.1% formaldehyde crosslink after washing; high values mean tight binding
What all share (conditions): protein: recombinant; tags: N-terminal GST; dsDNA, one strand shown

One assay deals with T1, ERF (Homo sapiens, UniProt P50548 1-548).
T1 sequence: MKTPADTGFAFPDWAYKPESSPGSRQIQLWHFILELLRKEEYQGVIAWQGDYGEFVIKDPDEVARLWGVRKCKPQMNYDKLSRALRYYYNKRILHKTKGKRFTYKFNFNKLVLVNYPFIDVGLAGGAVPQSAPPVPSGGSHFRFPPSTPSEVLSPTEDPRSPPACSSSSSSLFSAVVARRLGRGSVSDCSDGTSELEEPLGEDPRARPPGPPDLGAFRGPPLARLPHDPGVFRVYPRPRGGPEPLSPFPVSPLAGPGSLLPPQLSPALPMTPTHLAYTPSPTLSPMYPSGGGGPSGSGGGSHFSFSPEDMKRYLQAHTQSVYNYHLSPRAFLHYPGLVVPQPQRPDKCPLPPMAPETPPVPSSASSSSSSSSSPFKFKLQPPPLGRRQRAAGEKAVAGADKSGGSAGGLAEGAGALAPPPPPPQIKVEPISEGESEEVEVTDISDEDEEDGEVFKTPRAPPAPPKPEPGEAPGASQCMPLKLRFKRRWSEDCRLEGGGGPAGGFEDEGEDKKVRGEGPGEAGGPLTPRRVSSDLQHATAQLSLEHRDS
An outline of the steps:
(§1)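 Binding signal is each hexamer's read frequency for a factor divided by its frequency in the tag-only sample. The factors were GST-fused human transcription factors from yeast, captured on glutathione beads, DNA-barcoded and pooled with that sample. Pools were incubated with 200 nmole of a random double-stranded 16-mer DNA library in Tris/NaCl/DTT/glycerol buffer at room temperature for 30 min, then washed, crosslinked with 0.1% formaldehyde, proximity-ligated with BsaI/T4 ligase (1 h, 37 °C), PCR-amplified and sequenced on an Illumina NextSeq500.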

In the next assay the target is T2, ETV3L (Homo sapiens, UniProt Q6ZN32 1-361).
T2 sequence: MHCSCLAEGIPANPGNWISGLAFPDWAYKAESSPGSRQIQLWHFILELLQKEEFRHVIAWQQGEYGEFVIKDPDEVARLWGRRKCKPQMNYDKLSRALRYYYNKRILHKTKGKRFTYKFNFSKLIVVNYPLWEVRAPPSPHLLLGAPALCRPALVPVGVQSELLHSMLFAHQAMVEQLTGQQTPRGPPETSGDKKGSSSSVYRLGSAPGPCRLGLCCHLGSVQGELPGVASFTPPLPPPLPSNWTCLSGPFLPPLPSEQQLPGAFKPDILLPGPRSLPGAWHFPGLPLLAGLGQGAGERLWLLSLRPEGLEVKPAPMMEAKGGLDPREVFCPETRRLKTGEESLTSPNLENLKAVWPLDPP
In a few lines:
as §1

The next assay has as its target T3, ETS2 (Homo sapiens, UniProt P15036 1-469).
T3 sequence: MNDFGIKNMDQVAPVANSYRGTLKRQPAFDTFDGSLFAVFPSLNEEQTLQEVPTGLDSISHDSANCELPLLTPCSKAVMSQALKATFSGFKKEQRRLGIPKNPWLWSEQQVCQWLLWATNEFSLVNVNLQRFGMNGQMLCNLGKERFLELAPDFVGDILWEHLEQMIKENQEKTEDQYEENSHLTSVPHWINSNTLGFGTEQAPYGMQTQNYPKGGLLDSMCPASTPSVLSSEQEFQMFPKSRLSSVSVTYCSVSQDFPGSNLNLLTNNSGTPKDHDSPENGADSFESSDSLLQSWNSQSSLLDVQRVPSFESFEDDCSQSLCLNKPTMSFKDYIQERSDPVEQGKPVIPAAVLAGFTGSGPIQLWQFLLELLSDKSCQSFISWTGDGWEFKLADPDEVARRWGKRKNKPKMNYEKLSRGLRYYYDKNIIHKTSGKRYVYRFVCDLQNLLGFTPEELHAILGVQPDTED
In a few lines:
as §1

Another assay has as its target T4, SPDEF (Homo sapiens, UniProt O95238 1-335).
T4 sequence: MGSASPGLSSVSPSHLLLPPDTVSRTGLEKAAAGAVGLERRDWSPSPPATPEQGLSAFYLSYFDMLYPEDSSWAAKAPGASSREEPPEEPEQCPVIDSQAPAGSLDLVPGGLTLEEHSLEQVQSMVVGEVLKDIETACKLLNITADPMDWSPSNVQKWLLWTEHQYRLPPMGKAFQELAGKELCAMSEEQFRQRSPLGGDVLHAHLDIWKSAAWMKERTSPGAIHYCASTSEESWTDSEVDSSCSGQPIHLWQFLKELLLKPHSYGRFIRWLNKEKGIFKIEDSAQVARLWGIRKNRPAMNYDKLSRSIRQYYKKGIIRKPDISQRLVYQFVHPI
In a few lines: as §1

In another assay the target is T5, ETV7 (Homo sapiens, UniProt Q9Y603 1-341).
T5 sequence: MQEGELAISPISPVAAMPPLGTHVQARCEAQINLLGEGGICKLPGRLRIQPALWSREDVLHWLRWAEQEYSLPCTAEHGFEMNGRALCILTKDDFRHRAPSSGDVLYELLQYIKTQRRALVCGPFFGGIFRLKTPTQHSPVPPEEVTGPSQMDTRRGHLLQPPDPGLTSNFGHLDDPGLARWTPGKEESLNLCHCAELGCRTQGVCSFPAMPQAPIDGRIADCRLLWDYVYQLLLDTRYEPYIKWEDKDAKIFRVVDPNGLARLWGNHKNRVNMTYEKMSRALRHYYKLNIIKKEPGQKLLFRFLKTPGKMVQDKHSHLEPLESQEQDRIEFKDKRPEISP
An outline of the steps:
as §1

In another assay the target is T6, ELF5 (Homo sapiens, UniProt Q9UKW6-2 1-255).
T6 sequence: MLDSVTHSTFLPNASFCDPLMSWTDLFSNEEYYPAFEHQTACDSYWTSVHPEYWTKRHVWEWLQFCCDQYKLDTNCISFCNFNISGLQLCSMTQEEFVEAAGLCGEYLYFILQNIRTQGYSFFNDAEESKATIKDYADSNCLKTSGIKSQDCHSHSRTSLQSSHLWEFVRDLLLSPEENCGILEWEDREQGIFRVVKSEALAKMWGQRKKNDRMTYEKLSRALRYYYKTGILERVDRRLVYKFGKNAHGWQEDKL
In a few lines: as §1

The target of another assay is T7, ETV3 (Homo sapiens, UniProt P41162-2 1-143).
T7 sequence: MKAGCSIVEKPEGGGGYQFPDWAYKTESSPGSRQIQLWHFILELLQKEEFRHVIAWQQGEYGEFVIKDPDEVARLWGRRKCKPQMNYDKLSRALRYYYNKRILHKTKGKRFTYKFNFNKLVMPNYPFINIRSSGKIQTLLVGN
In a few lines:
as §1

The target of another assay is ETV6 (Homo sapiens, UniProt P41212 1-452). In a few lines: as §1
ETV6, sequence (P41212 whole entry): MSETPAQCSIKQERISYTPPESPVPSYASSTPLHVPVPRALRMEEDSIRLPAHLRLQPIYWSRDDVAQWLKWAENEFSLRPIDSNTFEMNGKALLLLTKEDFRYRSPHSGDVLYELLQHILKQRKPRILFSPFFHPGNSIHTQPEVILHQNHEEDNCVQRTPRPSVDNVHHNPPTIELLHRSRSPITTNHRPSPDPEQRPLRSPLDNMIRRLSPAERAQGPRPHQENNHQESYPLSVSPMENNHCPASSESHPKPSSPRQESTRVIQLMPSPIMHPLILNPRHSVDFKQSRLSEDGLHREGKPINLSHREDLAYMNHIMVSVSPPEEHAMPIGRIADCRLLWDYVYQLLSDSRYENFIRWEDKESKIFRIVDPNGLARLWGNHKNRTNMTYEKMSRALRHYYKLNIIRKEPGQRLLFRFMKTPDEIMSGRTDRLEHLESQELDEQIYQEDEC

Consider GTTTAA, for which the binding signal in the assay with ERF was 1.21 fold enrichment (6-mer frequency, TF over GST control); with ETV3L, 1.24 fold enrichment (6-mer frequency, TF over GST control); with ETS2, 1.15 fold enrichment (6-mer frequency, TF over GST control); with SPDEF, 1.05 fold enrichment (6-mer frequency, TF over GST control); with ETV7 it was 1.21 fold enrichment (6-mer frequency, TF over GST control); with ELF5, 1.17 fold enrichment (6-mer frequency, TF over GST control). For the same sequence, the binding signal with ETV3 is 1.13 fold enrichment (6-mer frequency, TF over GST control); with ETV6 it was 1.13 fold enrichment (6-mer frequency, TF over GST control).
On to GCTTAC, for which the binding signal with ERF is 1.13 fold enrichment (6-mer frequency, TF over GST control); in the assay with ETV3L it was 1.09 fold enrichment (6-mer frequency, TF over GST control); with ETS2 it was 1.09 fold enrichment (6-mer frequency, TF over GST control); in the assay with SPDEF, 1.23 fold enrichment (6-mer frequency, TF over GST control); with ETV7, 1.03 fold enrichment (6-mer frequency, TF over GST control); in the assay with ELF5, 1.14 fold enrichment (6-mer frequency, TF over GST control). Further, the binding signal is 1.23 fold enrichment (6-mer frequency, TF over GST control) with ETV3 and 1.03 fold enrichment (6-mer frequency, TF over GST control) in the assay with ETV6.
On to AGCTTC, for which the binding signal was 1.75 fold enrichment (6-mer frequency, TF over GST control) with ERF; 1.64 fold enrichment (6-mer frequency, TF over GST control) with ETV3L; 1.77 fold enrichment (6-mer frequency, TF over GST control) in the assay with ETS2; 1.67 fold enrichment (6-mer frequency, TF over GST control) with SPDEF; 1.65 fold enrichment (6-mer frequency, TF over GST control) in the assay with ETV7; 2.21 fold enrichment (6-mer frequency, TF over GST control) with ELF5. For the same sequence, the binding signal with ETV3 is 1.77 fold enrichment (6-mer frequency, TF over GST control); with ETV6, 1.84 fold enrichment (6-mer frequency, TF over GST control).
As for ATGAGC, the binding signal in the assay with ERF is 1.29 fold enrichment (6-mer frequency, TF over GST control); with ETV3L, 1.14 fold enrichment (6-mer frequency, TF over GST control); with ETS2, 1.26 fold enrichment (6-mer frequency, TF over GST control); with SPDEF, 1.12 fold enrichment (6-mer frequency, TF over GST control); with ETV7, 1.15 fold enrichment (6-mer frequency, TF over GST control); with ELF5, 1.12 fold enrichment (6-mer frequency, TF over GST control). Further, the binding signal is 1.34 fold enrichment (6-mer frequency, TF over GST control) with ETV3 and 1.24 fold enrichment (6-mer frequency, TF over GST control) with ETV6.
Take TTGACA: the binding signal with ERF is 1.46 fold enrichment (6-mer frequency, TF over GST control); in the assay with ETV3L, 1.37 fold enrichment (6-mer frequency, TF over GST control); with ETS2, 1.4 fold enrichment (6-mer frequency, TF over GST control); with SPDEF, 1.3 fold enrichment (6-mer frequency, TF over GST control); with ETV7 it was 1.44 fold enrichment (6-mer frequency, TF over GST control); with ELF5 it was 1.29 fold enrichment (6-mer frequency, TF over GST control). Also, the binding signal was 1.26 fold enrichment (6-mer frequency, TF over GST control) with ETV3 and 1.32 fold enrichment (6-mer frequency, TF over GST control) with ETV6.
Consider TCTAAT, for which the binding signal with ERF is 1.26 fold enrichment (6-mer frequency, TF over GST control); in the assay with ETV3L, 1.14 fold enrichment (6-mer frequency, TF over GST control); with ETS2, 1.21 fold enrichment (6-mer frequency, TF over GST control); with SPDEF it was 1.21 fold enrichment (6-mer frequency, TF over GST control); in the assay with ETV7 it was 1.07 fold enrichment (6-mer frequency, TF over GST control); with ELF5, 1.11 fold enrichment (6-mer frequency, TF over GST control). The binding signal with ETV3 is 1.05 fold enrichment (6-mer frequency, TF over GST control); with ETV6 it was 1.2 fold enrichment (6-mer frequency, TF over GST control).
In the case of TTCTCA, the binding signal with ERF is 1.21 fold enrichment (6-mer frequency, TF over GST control); with ETV3L, 1.23 fold enrichment (6-mer frequency, TF over GST control); in the assay with ETS2, 1.21 fold enrichment (6-mer frequency, TF over GST control); with SPDEF, 1.17 fold enrichment (6-mer frequency, TF over GST control); with ETV7, 1.26 fold enrichment (6-mer frequency, TF over GST control); in the assay with ELF5, 1.23 fold enrichment (6-mer frequency, TF over GST control). In addition, the binding signal with ETV3 is 1.34 fold enrichment (6-mer frequency, TF over GST control); with ETV6 it was 1.26 fold enrichment (6-mer frequency, TF over GST control).
